Coupling enz: coupling enzyme interference in Giardia aldolase counter-screen. activity change, negative = inhibition, % at 58.2 µM, hits read low. coupling enzyme system counterscreen, AmpLite Red fluorescence. hit rate 0.67% among 290,000; in the data active = activity change below about -30%
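Fluorescence at 525 nm excitation and 598 nm emission measured inhibition of the coupled detection system without aldolase. Compounds (at 57.5 uM final) were preincubated 10 min at room temperature with coupling enzyme reagent before a 20 min substrate/AmpLite Red step.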
TrxR1 inh: rat TrxR1 inhibition; AID 588453; O89049; recombinant rTrxR1, NADPH fluorescence consumption, selenite substrate; Potency, µM (titrated, usually from 114 µM), without a hit: top-dose activity change, negative = inhibition, actives largely listed as inhibitors; hit rate 1% among 390,000; also: potency is read from the fitted curve at half-maximal effect; nearly all actives have a fitted effect of over 65% in size
Target sequence (O89049 whole entry, looked up): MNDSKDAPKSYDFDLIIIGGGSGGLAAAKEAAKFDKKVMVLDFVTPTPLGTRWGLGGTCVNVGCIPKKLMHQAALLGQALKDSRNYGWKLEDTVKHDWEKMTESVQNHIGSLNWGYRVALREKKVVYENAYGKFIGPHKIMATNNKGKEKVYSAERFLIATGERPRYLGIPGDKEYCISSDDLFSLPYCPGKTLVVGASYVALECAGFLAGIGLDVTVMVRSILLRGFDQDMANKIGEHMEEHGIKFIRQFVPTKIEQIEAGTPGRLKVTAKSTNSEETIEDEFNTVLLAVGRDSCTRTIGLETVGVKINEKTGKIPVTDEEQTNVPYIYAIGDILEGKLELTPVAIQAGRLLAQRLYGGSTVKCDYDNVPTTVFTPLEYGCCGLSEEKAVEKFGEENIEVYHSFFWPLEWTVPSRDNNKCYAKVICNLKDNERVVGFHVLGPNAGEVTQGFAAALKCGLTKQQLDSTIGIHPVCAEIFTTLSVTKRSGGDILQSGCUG
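Rat TrxR1 (90 nM in the dispensed reagent) was pre-reduced with 400 uM NADPH for 5 min at room temperature, then incubated with compound for 15 min. After 400 uM selenite was added, NADPH fluorescence (Ex 340/Em 450 nm) was followed for 8 min.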
USP1 inh: USP1/UAF1 (human) deubiquitinase inhibition. AID 743255. recombinant USP1/UAF1, Ub-Rhodamine cleavage fluorescence. O94782. Potency, µM (top dose mostly 57.1 µM), inactives show at the top dose activity change, negative = inhibition, hits mostly inhibitors. hit rate 0.23% among 390,000; also: potency is read from the fitted curve at half-maximal effect; nearly all actives have a fitted effect of over 60% in size
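USP1/UAF1 complex at 1 nM was preincubated with compound for 15 min at room temperature, then Ub-Rho substrate (150nM final) was added. Fluorescence (480/540 nm) was read kinetically, 6 reads every 60 seconds.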
TrxR1 substrate: rat thioredoxin reductase 1 substrate activity; O89049; purified TrxR1 substrate turnover, NADPH consumption readout; Potency, µM (top dose mostly 114 µM), for inactives: at the top dose activity change, negative = substrate turnover; hit rate 0.01% among 390,000; AID 588456; also: potency is read from the fitted curve at half-maximal effect; nearly all actives have a fitted effect of over 50% in size
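Rat TrxR1, dispensed at 90 nM, was prereduced with 400 uM NADPH (final) for 5 min at ~22 deg C, then incubated with compound 15 min before 400 uM selenite. A first-read NADPH fluorescence drop versus no-compound background flagged substrates.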
GALK inh: inhibitors of human galactokinase | hit rate 0.007% among 270,000 | Purified GALK, Kinase-Glo residual ATP luminescence | Potency, µM (titrated, usually from 57.5 µM), for the others: top-dose activity change, negative = inhibition, usual class: inhibitors | AID 1868 | P51570; also: potency is read from the fitted curve at half-maximal effect
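Galactose (100 uM) and ATP (35 uM) were turned over by 5 nM GALK for 1 h at RT. Kinase-Glo Plus then converted the remaining ATP into a luminescent signal.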
The depositor's hits bear a star; ? = inconclusive; . = no result shown; [ ] = remark or other dose. An excerpt weighted towards active compounds, which were near 1.5% of everything screened. Unless noted, calls follow the shape of the dose curve; as a rule, active = well fitted curve in the direction sought with a large enough effect; inconclusive = small, poorly fitted or top-dose-only effect, or another doubt; inactive = no such curve, though single readings can be large; an effect the other way counts as inactive or inconclusive. % is scaled to controls: 0 for no effect and ±100 for the full control effect.

SMILES | Coupling enz | TrxR1 inh | USP1 inh | TrxR1 substrate | GALK inh
O=C(O)c1cccc(Nc2ccc3nonc3c2[N+](=O)[O-])c1 | 1.0 | 4.4% | -8.3% | -13.6% | -3.7%
COc1ccc2[nH]c(C)c(C(=O)CN(C)CC(OC)OC)c2c1 | . | ? | . | -2.3% | .
CC(C)(C)c1ccc(C(=O)NC(=S)NCc2ccco2)cc1 | . | ? | -24.5% | -2.1% | 4.1%
CCOC(=O)C1=C(CCl)NC(=O)NC1c1ccc2c(c1)OCO2 (stereo not given) | -0.6 | 11.2µM* | -9.4% | 3.4% | 1.6%
N#Cc1ccccc1NC1=CC(=O)CCC1 | 0.5 | -0.7% | -2.7% | 5.1% | 4.3%
O=C(NC1CCCCC1)C1COc2ccccc2O1 (stereo not given) | . | 50.1µM* | -3.0% | -2.6% | .
O=C(O)C1CCN(C(=O)c2cccc3ccccc23)CC1 | 0.3 | -6.9% | -16.4% | -3.2% | -2.4%
O=C(/C=C/c1ccco1)NCc1ccco1 | 2.3 | 70.8µM* | -15.3% | -6.3% | 7.0%
O=C(C[n+]1ccncc1)c1cccc2ccccc12 | . | -1.3% | . | -1.0% | .
CC(C)S(=O)(=O)c1oc(-c2cccs2)nc1S(=O)(=O)c1ccc(F)cc1 | . | 0.708µM* | -23.5% | 29.0% | .
CC1(C)CC(=O)C(CC(=O)Nc2ccc(S(N)(=O)=O)cc2)=C(O)C1 | -1.5 | 24.9% | -9.6% | 10.9% | -3.4%
COc1ccc2c(c1OC)C(=O)O[C@H]2C1c2c(cc3c(c2OC)OCO3)CCN1C (stereo not given in full) | -2.4 | . | . | . | .
CCOC(=O)c1c(SC)n(-c2ccccc2)c(=S)n(-c2ccccc2)c1=O | 0.0 | 10.6% | -26.8% | 2.6% | 3.2%
O=C(Nc1ccc2nc(-c3ccco3)[nH]c2c1)c1cccs1 | -3.2 | 70.8µM* | -2.4% | -10.8% | -3.7%
CCOC(=O)Nc1ccc2c(c1)N(C(=O)CCN1CCOCC1)c1ccccc1S2=O (stereo not given) | 4.0 | 31.6µM* | -16.7% | 1.6% | 1.4%
COc1ccc(-c2cn3cc(C)ccc3n2)cc1OC | -10.6 | -34.2% | -18.4% | 306.1% | -0.1%
CC(C)[C@H](NC(=O)[C@@H](Cc1c[nH]c2ccccc12)NC(=O)[C@H](Cc1ccc(O)cc1)NC(=O)[C@@H](N)CC(=O)O)C(=O)N[C@H](Cc1c[nH]c2ccccc12)C(=O)N[C@H](Cc1c[nH]c2ccccc12)C(=O)N[C@@H](CCCCN)C(N)=O | 4.8 | . | . | . | .
CCCN1C(=O)c2ccccc2NC1c1ccc(OC)c(COc2ccc([N+](=O)[O-])cc2)c1 (stereo not given) | . | 17.4% | . | 4.3%[0.0914 µM] | .
C1=CC2c3ccccc3NC(c3ccncc3)C2C1 (stereo not given) | -41.4* | 7.94µM* | ? | -1.7% | -0.7%
COc1ccc(C(=O)Cn2c(C)nc([N+](=O)[O-])c2Br)cc1 | -0.4 | 17.8µM* | -9.1% | 13.9%[57.1 µM] | -3.8%
CSc1ccc(C2Nc3cccc4cccc(c34)N2)cc1 | -9.3 | ? | -24.0% | -8.3% | 4.5%
COC(=O)N1C2=C(c3ccccc3[C@@H]1CC(=O)Nc1ccc3cc4ccccc4cc3c1)[C@@H]1C(=O)N(c3ccccc3)C(=O)[C@@H]1[C@H](C)C2 | 0.4 | . | . | . | .
Cc1cc(=O)n(CCO)c(O)c1C#N | -46.1* | ? | -10.5% | -8.9% | -0.9%
COc1ccc(CCNC(=O)/C=C/c2ccco2)cc1OC | -0.3 | 7.94µM* | -5.0% | 8.4%[57.1 µM] | .
COC(=O)C1=C[C@@H](C(=O)OC)[C@@H]2C3=C(C(=O)[C@@]2(C)NC(=O)c2ccccc2)[C@H](C)[C@@H]2C(=O)N(c4ccccc4)C(=O)[C@@H]2[C@@H]3C1 | -0.3 | -16.2% | . | -2.6% | .
CCOc1ccc(C(=O)NC(=S)Nc2cccnc2)cc1[N+](=O)[O-] | 0.1 | -42.5% | 1.5% | -6.4% | -1.2%

Compound activity deposited in PubChem by National Center for Advancing Translational Sciences (NCATS).
